Inconclusive results are not listed. Calls of active or inactive are those of the source. Calls come from the whole dose curve; as a rule, active = well fitted inhibition curve with a large enough effect; inconclusive = small, poorly fitted or top-dose-only effect; inactive = flat fitted curve, though single readings scatter.
% is set by controls: 0 for no effect and ±100 for the full control effect; potency is the fitted concentration of half-maximal effect.

This assay in a line: P-glycoprotein substrates identified in KB-8-5-11 adenocarcinoma cell line, qHTS therapeutic library screen (AID 1346987). Note: nearly all actives have a fitted effect of over 65% in size. The following applies: KB-8-5-11 (P-gp overexpressing) viability, CellTiter-Glo, 72 h; series mostly up to 44.5 µM; activity change, negative = cytotoxicity: at the top concentration. The source says:
The ATP-binding cassette transporters P-glycoprotein (P-gp) is known to limit brain penetration of many chemotherapy drugs. […] As such, we developed a high-throughput screen (HTS) to identify substrates of P-gp from a series of chemical libraries including the National Center for Advancing Translational Sciences Pharmaceutical Collection NPC, 2,816 compounds), testing a total of 10,804 compounds, most of which have known mechanisms of action. We used the CellTiter-Glo viability assay to test library compounds against the parental KB-3-1 human cervical adenocarcinoma cell line and the colchicine-selected sub-line KB-8-5-11 that over-expresses P-gp. KB-8-5-11 cells were also tested in the presence of a P-gp inhibitor (tariquidar) to assess reversability of transporter-mediated resistance. Of the tested compounds, a total of 90 P-gp substrates were identified including 55 newly identified P-gp substrates. Substrates were confirmed using an orthogonal killing assay against HEK-293 cells transfected with P-gp. As exemplars, we confirmed that […] (cyclin-dependent kinase inhibitor); AT9283, (Janus kinase 2/3 inhibitor); ispinesib (kinesin spindle protein inhibitor); gedatolisib (PKI-587, phosphoinositide 3-kinase/mammalian target of rampamycin inhibitor); GSK-690693 (AKT inhibitor); and KW-2478 (heat shock protein 90 inhibitor) were substrates , and direct ATPase stimulation was assessed. ABCG2 was also found to confer high levels of resistance to AT9283, GSK-690693 and gedatolisib, while ispinesib, AT7519 and KW-2478 were weaker substrates.
The HeLa derivative cell line, KB-3-1, and its colchicine-selected, P-gp-overexpressing subline, KB-8-5-11 were maintained in DMEM with 10% FCS and Pen/Strep with glutamine at 37 degree C in 5% CO2. For KB-8-5-11 cells, colchicine was added to the medium at a concentration of 100 ng/mL. HEK-293 cells transfected with empty vector (pcDNA) or vector containing human ABCB1 (MDR-19) or ABCG2 (R-5) have been described previously (Robey, Lin, Qiu, Chan & Bates, 2011) and were maintained in EMEM supplemented with 10% FCS, Pen/Strep and glutamine with 2 mg/ml G418 to select for the expression of the transporter. Cultures were confirmed to be free of mycoplasma infection using the MycoAlert Mycoplasma Detection Kit (Lonza, Walkersville, MD). For the screen, assay medium was identical to culture medium except for KB-8-5-11 where colchicine was excluded from the medium.
All cell lines were plated into 1536-well plates at 500 cells/well in 5 uL media. Compounds were then pinned in dose-response using a 1536-head pin tool (Kalypsis, San Diego, CA) and plates were incubated at 37 degree C in 5% CO2 for an additional 72 h. CellTiter-Glo reagent (Promega) was dispensed into the wells, incubated for 5 min and luminescence was read on a ViewLux instrument (Perkin-Elmer). Cytotoxic compounds were defined as those that yielded a curve class of -1.1, -1.2, -2.1, -2.2, -2.3, or -2.4, a maximum response of >50% and an AC50 of < 10 uM. Cherry-picked hits from screening analysis were tested with both the KB pair of cell lines, and the pcDNA (empty vector control) and MDR-19 (P-gp overexpressing) pair were tested, in the absence and presence of tariquidar.
Background: qHTS replaces the single test concentration by a dilution series.
As for `COC(=O)C1=CO[C@@H](O[C@@H]2O[C@H](CO)[C@@H](O)[C@H](O)[C@H]2O)[C@H]2[C@@H]1C=C[C@]21C=C([C@H](C)OC(=O)/C=C/c2ccc(O)cc2)C(=O)O1`, the Potency is 4.32 µM (active). Take `O=C(O)C1=CO[C@@H](O[C@@H]2O[C@H](CO)[C@@H](O)[C@H](O)[C@H]2O)[C@@H]2C(CO)=CC[C@H]12`: the “activity change, negative = cytotoxicity” value is 2.03% (inactive).

`CN(CC1COCCO1)S(=O)(=O)Nc1ccc2ccc3ncc(-c4cnn(C)c4)cc3c(=O)c2c1` (stereo not given): the Potency is 14.6 µM (active). For `CO[C@@H]1[C@H](O)CCC2(CO2)[C@H]1[C@@]1(C)O[C@@H]1CC=C(C)C` (stereo not given in full), the “activity change, negative = cytotoxicity” value was -13.1% (inactive). `CCOC(=O)N1c2ccc(C(F)(F)F)cc2C(N(Cc2cc(C(F)(F)F)cc(C(F)(F)F)c2)C(=O)OC)CC1CC` (stereo not given): the “activity change, negative = cytotoxicity” value was -7.27% (inactive). On the same count and under the same terms, for `COC(C)=O` the value was -14% (inactive).

Turning to `C/C=C1\NC(=O)[C@H]2CSSCC/C=C/[C@H](CC(=O)N[C@H](C(C)C)C(=O)N2)OC(=O)C(C(C)C)NC1=O` (stereo not given in full), the Potency was 20.6 µM (active). For `CC1(C)CC[C@]23CO[C@@]4(CCC5[C@@]6(C)CC[C@H](O[C@@H]7OC[C@H](O[C@@H]8O[C@H](CO)[C@@H](O)[C@H](O)[C@H]8O[C@@H]8OC[C@@H](O)[C@H](O)[C@H]8O)[C@H](O)[C@H]7O)[C@@](C)(CO)C6CC[C@@]5(C)[C@]4(C)CC2=O)[C@@H]3C1` (stereo not given in full), the activity change, negative = cytotoxicity was -22.9% [at 9.29 µM] (inactive). `COC(=O)CC1OC(C)C2=C(O)c3c(O)cccc3C(=O)C23OC13` (stereo not given): the Potency is 10.1 µM (active). For the molecule `Cc1cccc(C#Cc2cc(F)cc(C#N)c2)n1`, the “activity change, negative = cytotoxicity” value is -11.7% (inactive). Regarding `CC(C)C(C)C(O)C1CC23CC(=O)C4(O)C(=C2CCC3C1C)C=CC1(O)CC(O)CCC14C` (stereo not given), the “activity change, negative = cytotoxicity” value is -3.25% [at 17.3 µM] (inactive).

Regarding `CCC(CC)C(c1ccc(Nc2nc3ccccc3s2)cc1)n1cncn1` (stereo not given), the Potency was 23.1 µM (active).

Take `CCn1c(=O)n([C@H]2CCCN(c3nccc(-c4cc5ccccc5o4)n3)C2)c2ccccc21`: the “activity change, negative = cytotoxicity” value was -13% (inactive). For the molecule `O=C(Nc1ccccc1C(=O)Nc1ccc(CCO)cc1)c1ccc([N+](=O)[O-])cc1`, the “activity change, negative = cytotoxicity” value is -19.4% (inactive). On the same count and under the same terms, for `C=C1C(=O)O[C@@H]2[C@H]1CC[C@H](C)[C@]1(CCC(=O)O1)C2(C)O` (stereo not given in full) the value was -8.78% (inactive). On the same count and under the same terms, for `CC(=O)OC1CCC2(C)C(CCC3(C)C2CC=C2C4C(C)C(C)CCC4(C)CCC23C)C1(C)C(=O)O` (stereo not given) the value was -10.4% [at 17.3 µM] (inactive). Still for that read-out and setting: in the case of `CCCn1cc2c(nc(NC(=O)Nc3ccc(OC)cc3)n3nc(-c4ccco4)nc23)n1` it was 3.1% (inactive); in that of `Cc1cc(OCCCS(C)(=O)=O)cc(C)c1-c1cccc(COc2ccc(C3=CC(=O)NS3=O)cc2)c1` (stereo not given), -17.9% (inactive).

As for `C/C=C/C=C/C(=O)O[C@@H]1C=C2COC(=O)[C@]2(O)[C@@]2(C)CCCC(C)(C)[C@H]12`, the “activity change, negative = cytotoxicity” value is 8% (inactive). In the case of `COc1ccc2[nH]c(=O)c3c(c2c1)OC(C)(C)C=C3`, the “activity change, negative = cytotoxicity” value was 4.66% (inactive). On the same count and under the same terms, in the case of `CCCCCCCCCCCCCCCC(=O)OC[C@@H](COP(=O)([O-])OCC[N+](C)(C)C)OC(=O)CCCCCCCCCCCCCCC` it was 14.5% (inactive). Same read-out and setting: in the case of `C/C=C(/C)C(=O)O[C@@H]1C[C@@H](OC(=O)CC(C)C)C2(C)C3C(=O)C=C(C)C2C3C1(C)C` (stereo not given in full) it was -21% [at 17.3 µM] (inactive); in that of `COc1ccc(CCN(C)CCCOc2nsc(-c3ccccc3)n2)cc1OC`, -12.1% (inactive); in that of `O=C(O)c1ccccc1[O-].O=C(O)c1ccccc1[O-].[Zn+2]`, 12% (inactive). On the same count and under the same terms, in the case of `CC(C)NC(=O)N1CC[C@H](N=C2Nc3cc(F)ccc3N(CC(F)F)c3ccc(Cl)cc32)C1` it was -19.3% [at 9.29 µM] (inactive); in that of `C=C[C@]1(C)C[C@H](O)[C@H]2C(=C)C(=O)O[C@@H]2[C@H]1C(=C)CO`, -8.2% (inactive); in that of `CC1=CC2/C=C(\C)CCC(O)C(=O)C(O)CC(=O)C23C(=O)NC(CC(C)C)C3C1C` (stereo not given), -13.5% [at 17.3 µM] (inactive). Regarding `COc1c(CCC(=O)O)cccc1O[C@@H]1O[C@H](CO)[C@@H](O)[C@H](O)[C@H]1O`, the molecule was classed as inactive. `Cc1nc2c(C(F)(F)F)cccc2nc1-c1ccc(-c2cccc(S(C)(=O)=O)c2)cc1`: the “activity change, negative = cytotoxicity” value is -20.1% (inactive). Same read-out and setting: in the case of `O=C(O)c1cc2ccccc2c(Cc2c(O)c(C(=O)O)cc3ccccc23)c1O` it was -0.0258% (inactive). With `CC1(C(=O)Nc2ccc(F)nc2)CCCN1c1nc(Nc2cc(C3CC3)[nH]n2)c2cccn2n1` (stereo not given), the Potency was 2.31 µM (active). `CC#C[C@@H](CC(=O)O)c1ccc(OCc2cccc(-c3ccc(C(F)(F)F)cc3)c2)cc1`: the “activity change, negative = cytotoxicity” value was -24.3% (inactive). The same measure, in the same setting: for `CCCCCCCCCCCCCCCC(=O)O[C@@H]1CC(C)=C(/C=C/C(C)=C/C=C/C(C)=C/C=C/C=C(C)/C=C/C=C(C)/C=C/C2=C(C)C[C@@H](OC(=O)CCCCCCCCCCCCCCC)CC2(C)C)C(C)(C)C1` the value was 2.82% (inactive); for `C=C1CCC[C@]2(C)CC/C(=C(/CO)C(=O)OC)C[C@@H]12`, -1.04% (inactive). On to `CN(C)CCN(Cc1ccccc1)C(=O)c1cc(-c2ccc(F)cc2)n2nc(C(C)(C)C)cc2n1`, for which the Potency is 20.6 µM (active). `CC1OC(OC2C(O)COC(O[C@@H]3[C@@H](O)[C@@H](O)[C@H](OC4C(OC(=O)[C@]56CCC(C)(C)CC5C5=CCC7[C@@]8(C)C[C@H](O)[C@H](OC9OC(CO)C(O)C(O)C9O)[C@@](C)(CO)C8[C@H](O)C[C@@]7(C)[C@]5(C)CC6)OCC(O)C4O)O[C@H]3C)C2O)C(O)C(O)C1O` (stereo not given in full): the activity change, negative = cytotoxicity was -5.97% [at 9.29 µM] (inactive). Same read-out and setting: in the case of `CC/C(C)=C/C(=O)OC1C(OC2(C)CCC3C(C4C(C)CCC42)C3(C)C)OC(C)C(O)C1O` (stereo not given) it was -27.6% [at 17.3 µM] (inactive). Consider `C[C@H](Oc1cc(-n2cnc3ccc(CN4CCN(C)CC4)cc32)sc1C(N)=O)c1ccccc1C(F)(F)F`, for which the Potency was 4.61 µM (active). In the case of `CC1(C)CCCC2(C)C1C(=O)C=C(C(=O)O)C2(O)C(=O)O` (stereo not given), the “activity change, negative = cytotoxicity” value is -11.8% (inactive). As to `CC(=O)N[C@@H](C=O)[C@H](O)[C@H](O)[C@@H](O)CO`, the “activity change, negative = cytotoxicity” value is -14.5% (inactive).

Source of the values: PubChem BioAssay (NCATS).
